High-throughput results deposited in PubChem BioAssay by National Center for Advancing Translational Sciences (NCATS).
HEK293 tox: qHTS of GLP-1 Receptor Inverse Agonists: Cytotox Screen; AID 624418, 2012; Potency, µM (top dose mostly 38.3 µM), most hits filed as inhibitors; HEK293 cAMP-luciferase reporter cells, luminescence, 24 h; 0.13% of 410,000 active;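 also: loss of luciferase light is scored as toxicity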
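Cells in DMEM/10% Nu serum/1% pen-strep, 1536-well format. Pre-incubated 12 h, dosed with 23 nL compound, incubated a further 24 h. Luciferase detection, 12 min at room temp, luminescence.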
GLP-1R agonist: qHTS of GLP-1 Receptor Agonists; HEK293 GLP-1R CRE-luciferase, luminescence, 4-6 h; cells express a hypersensitive GLP-1R form; Potency, µM (doses to about 45.6 µM), most hits filed as activators; 0.007% of 380,000 active
Target sequence (P43220 whole entry, looked up): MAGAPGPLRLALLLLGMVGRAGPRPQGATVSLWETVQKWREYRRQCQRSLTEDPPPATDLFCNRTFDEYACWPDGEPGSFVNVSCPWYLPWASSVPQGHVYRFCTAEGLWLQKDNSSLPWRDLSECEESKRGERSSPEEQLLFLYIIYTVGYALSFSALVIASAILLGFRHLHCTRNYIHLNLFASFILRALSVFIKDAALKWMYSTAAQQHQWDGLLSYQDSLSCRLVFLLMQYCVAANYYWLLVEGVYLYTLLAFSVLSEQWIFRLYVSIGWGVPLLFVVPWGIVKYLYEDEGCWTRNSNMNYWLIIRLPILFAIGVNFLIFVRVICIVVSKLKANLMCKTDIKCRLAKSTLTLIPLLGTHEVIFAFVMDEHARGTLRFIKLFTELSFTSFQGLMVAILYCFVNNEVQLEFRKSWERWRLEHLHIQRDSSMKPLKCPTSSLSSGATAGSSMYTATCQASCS
RGS4 inh: Inhibitors of Regulator of G Protein Signaling (RGS) 4: qHTS; Regulator of G-protein signaling 4 (Homo sapiens), P49798; Transcreener GDP fluorescence polarization, RGS4-accelerated GTP hydrolysis; Potency, µM (top dose mostly 114 µM), hits mostly inhibitors; 0.039% of 390,000 active; also: nearly all actives have a fitted effect of over 75% in size
Target sequence (P49798 whole entry, looked up): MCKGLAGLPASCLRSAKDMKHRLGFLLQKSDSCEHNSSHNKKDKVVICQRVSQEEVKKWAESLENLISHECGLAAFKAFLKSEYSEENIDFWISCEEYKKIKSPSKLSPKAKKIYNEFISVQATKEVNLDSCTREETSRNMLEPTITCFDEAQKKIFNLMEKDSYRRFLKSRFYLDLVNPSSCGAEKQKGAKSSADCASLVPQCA
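MLSMR compounds (23 nl, pin-transferred) preincubated 10 min at room temperature with a 500nM (2x) first reagent, then RGS4 at 900nM (2x) plus Transcreener GDP mix added; fluorescence polarization (620/688 nm) read before and after 90 min at 30 °C.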
PTHR1 agonist: qHTS for PTHR1 Agonists: Primary Screen | AID 743266, 2014 | Potency, µM (titrated, usually from 115 µM), most hits filed as activators | 0.075% of 410,000 active | Parathyroid hormone/parathyroid hormone-related peptide receptor (Homo sapiens), Q03431 | HEK293 GP2 PTHR1 cells, GloSensor cAMP luminescence, 1 h; also: nearly all actives have a fitted effect of over 55% in size
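HEK-293-derived GP2 cells expressing PTHR1 and a GloSensor cAMP reporter, 3,000/well, plated overnight, given luciferin plus IBMX (each 0.5 mM as added) for 1 h at 37 °C, then compound for 1 h at 37 °C. Luminescence was read after 15 min at room temperature.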
GLP1R inv ag: qHTS of GLP-1 Receptor Inverse Agonists (Inhibition Mode); 1.6% of 410,000 active; Potency, µM (doses to about 38.3 µM), actives largely listed as inhibitors; HEK293 GLP-1R CRE-luciferase, luminescence, 24 h; GLP-1R form is constitutively active; AID 624417, 2012; also: nearly all actives have a fitted effect of over 55% in size
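Cells are plated, allowed 12 hours at 37 deg C, then treated with compounds for 24 hr before luciferase detection reagent is added and luminescence is read after 12 min at room temperature. The HEK293 line carries constitutively active GLP-1R with a cAMP-responsive reporter.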
A number is an active result; i = inactive; ? = inconclusive; nt = no result given; [ ] = dose if it differs, or a comment. This is a sample that favours compounds with a hit; in the whole collection about 1.7% have one here. Calls follow the shape of the dose curve; as a rule, active = well fitted curve in the direction sought with a large enough effect; inconclusive = small, poorly fitted or top-dose-only effect, or another doubt; inactive = no such curve, though single readings can be large; an effect the other way counts as inactive or inconclusive.

SMILES | HEK293 tox | GLP-1R agonist | RGS4 inh | PTHR1 agonist | GLP1R inv ag
COc1ccccc1OCCCCN1CCN(C(c2ccccc2)c2ccccc2)CC1 | ? | i | i | i | 4.5µM
COCCNC(=O)Cn1cc(S(=O)(=O)Cc2ccccc2Cl)c2ccccc21 | i | nt | i | i | i
CC[n+]1c(/C=C/C=C/N(C(C)=O)c2ccccc2)sc2ccccc21 | ? | i | ? | i | i
CCOc1ccc(NS(=O)(=O)c2cc(NC(=O)CCC(=O)c3cccs3)ccc2Cl)cc1 | i | i | i | i | 10µM
COc1cccc(/C=N/NC(=S)NC2CC3CC2C2C=CCC32)c1O (stereo not given) | ? | i | i | i | i
Cc1nn(Cc2c(F)c(F)c(F)c(F)c2F)c(C)c1NC(=O)c1ccc(COc2ccccc2Cl)o1 | i | i | i | i | 10µM
O=C(COc1ccc(Cl)cc1)NCCNC(=O)c1cnccn1 | i | i | i | i | i
Cc1cc(N2CCN(C)CC2)nc2ccc(NC(=S)N3CCN(c4ccc(F)cc4)CC3)cc12 | ? | i | i[11.4 µM] | i | ?
CSc1ccc(-c2nc3cccc(C)n3c2Nc2ccc3c(c2)OCO3)cc1 | i | nt | i | i | 10µM
O=C(N[C@H]1CCC(=O)N([C@H](CSc2ccccc2)Cc2ccccc2)CC1)OCc1ccccc1 | i | i | i | i | ?
CC1(C)CCC2=C(O1)c1ccccc1C(=O)C2=O | nt | nt | 15µM | nt | nt
CCOC(=O)C1(N(CC)CC)Sc2cc(C)ccc2NC1=O (stereo not given) | ? | i | i[11.4 µM] | i | 6.31µM
O=[N+]([O-])c1ccc(N2N=C(c3ccco3)CC2c2ccccc2)cc1 (stereo not given) | i | i | i | i | i
Cc1ccc(NC(=O)CCCn2c(=S)[nH]c3ccsc3c2=O)cc1C | i | i | i | i | i
O=C(CSc1ccccc1)Nc1ccccc1N1CCOCC1 | i | i | i | i | ?
Cc1c(NC(=O)/C(C#N)=C/c2ccc(-c3cc(Cl)ccc3Cl)o2)c(=O)n(-c2ccccc2)n1C | ? | i | ? | i | ?
CCOc1ccc(NC(=O)N(Cc2cn(CC)c3ccccc23)C2CCCCCC2)cc1 | i | nt | i | i | 11.2µM
O=C(NNC1=C(C(=O)C(F)(F)F)CCC1)c1ccc(Cl)cc1 | i | i | i | i | i
Cc1ccc(O)c(-c2cc(C(=O)Nc3ccc(S(=O)(=O)N4CC(C)OC(C)C4)cc3)[nH]n2)c1 (stereo not given) | ? | i | i | i | i
O=C(NCCc1c[nH]c2ccccc12)C(=O)c1c[nH]c2ccccc12 | i | i | i | i | 4.5µM
O=[N+]([O-])c1ccc(Sc2cccc3cccnc23)c([N+](=O)[O-])c1 | 3.2µM | i | i | i | ?
CC(=O)O[C@H]1[C@@H](O)[C@H](O)[C@H](Oc2c(O)c(C)c3c4c2[C@@H](C)CC[C@@H]4[C@@H](C)C[C@H]3C=C(C)C)O[C@H]1C | ? | i | i | i | 11µM
O=C(NCc1ccccc1)c1ccc(C2SCC(=O)N2Cc2ccccc2)cc1 (stereo not given) | i | i | i | i | 10µM
Cc1cc2cc(CCNC(=O)C(=O)c3c[nH]c4ccccc34)c(=O)[nH]c2cc1C | i | i | i | i | 10µM
Cc1cc(NCCCN2CCOCC2)n2nc(C)c(-c3ccccc3)c2n1 | i | i | i | i | 4.5µM
SMILES | HEK293 tox | GLP-1R agonist | RGS4 inh | PTHR1 agonist | GLP1R inv ag
Cc1oc2ncn(CC(C)C)c(=O)c2c1C(=O)NCCCN1CCCCC1C (stereo not given) | i | nt | i | i | i
CC(C)(Oc1ccc(Cl)cc1)C(=O)NC1CCN(Cc2ccccc2)CC1 | i | i | i | i | 8.9µM
Cc1ccccc1CNC(=O)c1cc2cccc3c2n1CC(C)S3 (stereo not given) | i | nt | i | i | 10µM
Cc1csc(NC(=O)C(C)Oc2ccc(Cl)cc2C)n1 (stereo not given) | i | i | i | i | ?
Cc1c(CC(=O)NCCc2ccccc2F)c(=O)oc2cc(O)c(Cl)cc12 | i | nt | i | i | i
COc1cc(Cl)cc2c1Sc1ccccc1/C2=C/CCN(C)C | i | i | i | i | ?
O=C(NC1CCN(C(=O)N2c3ccccc3Sc3ccccc32)CC1)c1ccccc1Cl | i | i | i | i | 10µM
CC(C)CC(=O)NC(c1ccccc1Cl)c1c(O)ccc2ccccc12 (stereo not given) | i | i | i | i | 8.91µM
N=c1c2c(n(Cc3cccc(Cl)c3)c3c1CCC3)CCCC2 | 5.01µM | i | i | i | i
CC(CSC(=O)c1ccccc1)C(=O)N1CC(Sc2ccccc2)CC1C(=O)O (stereo not given) | nt | i | nt | nt | nt
Cc1ccc(OCC(=O)Nc2ccc(OCc3cc(=O)n4cccc(C)c4n3)cc2)cc1C | i | nt | i | i | i
Cc1c(NC(=O)C(C)OC(=O)c2ccc(NC(=O)CC#N)cc2)c(=O)n(-c2ccccc2)n1C (stereo not given) | i | i | i | i | i
COc1ccc(SC[C@H](C)CN2CC[C@H](NC(=O)OCc3ccccc3)CCC2=O)cc1 | i | i | i | i | 10µM
CCCC(=O)NC(c1ccco1)c1c(O)ccc2ccccc12 (stereo not given) | i | i | i | i | ?
O=C(NOCc1ccccc1)c1ccc(Cl)cc1 | i | i | i | i | ?
CC(NCC(O)COCCC12CC3CC(CC(C3)C1)C2)c1ccccc1 (stereo not given) | ? | i | i[11.4 µM] | i | 11.2µM
CC(C)c1ccc(NC(=O)c2cc(S(=O)(=O)N(C)C3CCCCC3)ccc2F)cc1 | i | nt | i | i | 10µM
O=C(/C=C/NNC(=O)c1ccccc1)c1ccccc1 | 3.16µM | i | i | i | ?
CCOc1ccc(C(O)(CCC(C)C)C(CN2CCOCC2)c2ccccc2)cc1 (stereo not given) | ? | i | i | i | 3.2µM
CN(C)CCCN1C(=O)c2cccc3cccc(c23)C1=O | ? | i | i | i | i
COC(=O)[C@]1(C)CCC[C@@]2(C)C3CC[C@]4(OC(C)=O)C[C@@]3(CCC21)CC4=O (stereo not given in full) | i | i | i | i | i
Clc1ccc(CN2C3=NCCCN3c3ccccc32)c(Cl)c1 | i | i | i | i | 8.9µM
COc1ccc(-c2cc3nc(-c4ccccc4)cc(N4CCCC(O)C4)n3n2)cc1 (stereo not given) | i | i | i | i | ?
CCNC(=S)N/N=C1\CCCCc2ccccc21 | 4µM | i | i | i | 3.5µM
COc1ccc2cc(Br)ccc2c1CC(=O)NC(C)(C)C | i | i | i | i | 13µM
C=CCn1nc([N+](=O)[O-])nc1Sc1cccc2cccnc12 | 2.8µM | i | i | i | ?
Cc1cccc(C)c1OCC(=O)N/N=C/c1cccnc1 | 13µM | i | i | i | i
